This is an account of results in PubChem BioAssay AID602143 (Vanderbilt Specialized Chemistry Center, 2011).

Active and inactive are the calls of the source. Cut-off read from the data, not from the text of the source: active = remaining activity below about 50%; inactive = the rest.

In the assay the target is Phospholipase D2 (Homo sapiens) (UniProt O14939). Briefly: PLD2 inhibitors in cells, cell-based, HEK293, single concentration (AID 602143).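 Note: tested at 200 nM.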 To be noted: HEK293 cellular PLD2 activity, percent of control; stronger effect = lower value.
Phospholipase D2 (Homo sapiens), sequence (O14939 whole entry, looked up): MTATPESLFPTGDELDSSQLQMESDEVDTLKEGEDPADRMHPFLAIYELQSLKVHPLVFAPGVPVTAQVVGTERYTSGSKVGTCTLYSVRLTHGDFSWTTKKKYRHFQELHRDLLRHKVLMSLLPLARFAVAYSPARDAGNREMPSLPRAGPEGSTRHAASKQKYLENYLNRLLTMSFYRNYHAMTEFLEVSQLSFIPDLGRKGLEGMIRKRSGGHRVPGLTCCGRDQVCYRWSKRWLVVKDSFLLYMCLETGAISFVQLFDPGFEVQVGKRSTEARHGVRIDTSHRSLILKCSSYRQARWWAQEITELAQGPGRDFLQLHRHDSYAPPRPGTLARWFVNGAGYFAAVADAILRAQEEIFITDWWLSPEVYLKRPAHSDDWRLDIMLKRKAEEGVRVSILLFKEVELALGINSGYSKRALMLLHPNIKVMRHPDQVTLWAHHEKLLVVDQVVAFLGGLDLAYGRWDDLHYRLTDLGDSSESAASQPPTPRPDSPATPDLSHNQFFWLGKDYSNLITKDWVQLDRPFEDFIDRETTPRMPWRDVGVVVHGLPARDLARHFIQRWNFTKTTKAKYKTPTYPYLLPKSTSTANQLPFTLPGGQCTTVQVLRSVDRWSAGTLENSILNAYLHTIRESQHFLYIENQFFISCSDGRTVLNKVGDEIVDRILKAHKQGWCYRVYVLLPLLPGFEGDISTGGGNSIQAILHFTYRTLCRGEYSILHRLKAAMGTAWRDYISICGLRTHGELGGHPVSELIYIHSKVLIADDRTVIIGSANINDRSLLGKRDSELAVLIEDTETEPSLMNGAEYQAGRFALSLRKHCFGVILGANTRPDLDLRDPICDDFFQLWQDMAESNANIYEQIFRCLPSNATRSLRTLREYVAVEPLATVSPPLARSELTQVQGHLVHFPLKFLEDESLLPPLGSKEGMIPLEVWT
Phospholipase D2 (Homo sapiens), sequence (O14939 whole entry, looked up): as above
Turning to `O=C(NCCN1CCC2(CC1)C(=O)NCN2c1cccc(Cl)c1)c1cc2cc(F)ccc2[nH]1`, the remaining activity was 40.2% (active).

For the compound `O=C(c1ccc2ccccc2c1)N1CC(N2CCC3(CC2)C(=O)NCN3c2ccccc2)C1`, the remaining activity is 72.6% (inactive).

On to `O=C(NCCN1CCC2(CC1)C(=O)NCN2c1ccccc1)c1cscn1`, for which the remaining activity was 76.2% (inactive).

On to `Cc1ccccc1C(=O)NCCN1CCC2(CC1)C(=O)NCN2c1cccc(F)c1`, for which the remaining activity is 115% (inactive).

For `O=C(NCCN1CCC2(CC1)C(=O)NCN2c1ccc(F)cc1)c1ccc2cc(F)ccc2c1`, the remaining activity was 61.1% (inactive).

Take `O=C(NCCN1CCC2(CC1)C(=O)NCN2c1ccccc1)c1ccc(F)cc1O`: the remaining activity is 82.6% (inactive).

As to `Cc1cccc(C(=O)NCCN2CCC3(CC2)C(=O)NCN3c2ccccc2)n1`, the remaining activity was 89% (inactive).

In the case of `O=C(NCCN1CCC2(CC1)C(=O)NCN2c1ccccc1)c1ccc2c(c1)C(=O)OC2=O`, the remaining activity was 93.5% (inactive).

As for `O=C(c1cnc2ccccc2c1)N1CCC[C@@H]1CN1CCC2(CC1)C(=O)NCN2c1ccccc1`, the remaining activity is 106% (inactive).

`O=C(NCCN1CCC2(CC1)C(=O)NCN2c1ccc(F)c(F)c1)c1ccc(Cl)cc1`: the remaining activity is 55.3% (inactive).

Turning to `O=C(c1ccc2ccccc2c1)N1CC(N2CCC(n3c(=O)[nH]c4ccccc43)CC2)C1`, the remaining activity is 64.3% (inactive).

Take `C[C@H](CN1CCC2(CC1)C(=O)NCN2c1ccccc1)NC(=O)c1ccc(F)cc1`: the remaining activity is 81.7% (inactive).

Turning to `O=C(NCCN1CCC2(CC1)C(=O)NCN2c1ccc(F)cc1)c1cc2cc(F)ccc2[nH]1`, the remaining activity is 14.3% (active).

Take `O=C(NCCN1CCC2(CC1)C(=O)NCN2c1ccc(Cl)cc1)c1cnc2ccccc2c1`: the remaining activity is 29.7% (active).

With `CC(C)(C)C(=O)NCCN1CCC2(CC1)C(=O)NCN2c1cccc(F)c1`, the remaining activity is 74.9% (inactive).

As to `O=C(NCCN1CCC2(CC1)C(=O)NCN2c1cccc(F)c1)c1ccc(Cl)cc1Cl`, the remaining activity is 92.4% (inactive).

Turning to `O=C(N[C@@H](Cc1ccccc1)CN1CCC2(CC1)C(=O)NCN2c1ccccc1)c1ccc(F)c(F)c1`, the remaining activity is 102% (inactive).

For `O=C(Cc1cccs1)NCCN1CCC2(CC1)C(=O)NCN2c1cccc(F)c1`, the remaining activity was 77.8% (inactive).

`O=C(NCCN1CCC2(CC1)C(=O)NCN2c1ccccc1)c1cnc2ccccc2n1`: the remaining activity is 101% (inactive).

Regarding `O=C(NCCN1CCC2(CC1)C(=O)NCN2c1ccccc1)C1C[C@H]1c1ccccc1` (stereo not given in full), the remaining activity was 98.4% (inactive).

Consider `O=C(NCCN1CCC2(CC1)C(=O)NCN2c1ccc(Cl)cc1)c1ccc(Cl)cc1`, for which the remaining activity is 49% (active).

For the compound `O=C(c1cnc2ccccc2c1)N1CC(N2CCC(n3c(=O)[nH]c4cc(Br)ccc43)CC2)C1`, the remaining activity was 99.7% (inactive).

In the case of `O=C(NCCN1CCC2(CC1)C(=O)NCN2c1ccccc1)c1cnco1`, the remaining activity is 80.4% (inactive).

For the compound `C[C@H](CN1CCC2(CC1)C(=O)NCN2c1ccccc1)NC(=O)c1cc(Br)c(Br)o1`, the remaining activity is 85.7% (inactive).

Regarding `O=C(NCCN1CCC2(CC1)C(=O)NCN2c1cccc(F)c1)c1c(F)cccc1F`, the remaining activity is 88% (inactive).

Consider `O=C(NCCN1CCC2(CC1)C(=O)NCN2c1ccc(Cl)cc1)c1cc2cc(F)ccc2[nH]1`, for which the remaining activity was 57% (inactive).

For the compound `O=C(NCCN1CCC2(CC1)C(=O)NCN2c1ccc(Br)cc1)c1ccc2ccccc2c1`, the remaining activity was 52% (inactive).

In the case of `O=C(c1c(F)cccc1F)N(CCN1CCC2(CC1)C(=O)NCN2c1cccc(F)c1)C(=O)c1c(F)cccc1F`, the remaining activity was 88.1% (inactive).

For `COc1cc(C(=O)NCCN2CCC3(CC2)C(=O)NCN3c2ccccc2)ccc1N`, the remaining activity was 38.8% (active).

For `O=C(NCCN1CCC2(CC1)C(=O)NCN2c1ccccc1)c1ccc(-c2ccccc2)o1`, the remaining activity was 50.1% (inactive).

Regarding `O=C(NCCN1CCC2(CC1)C(=O)NCN2c1cccc(F)c1)c1cccc(F)c1`, the remaining activity is 63.4% (inactive).

As to `O=C(NCCN1CCC2(CC1)C(=O)NCN2c1ccc(Cl)cc1)c1cc2ccccc2[nH]1`, the remaining activity is 48.1% (active).

`O=C(CCN1CCC2(CC1)C(=O)NCN2c1ccccc1)Nc1ccc(Cl)cc1`: the remaining activity was 183% (inactive).

Regarding `O=C(CCc1ccc(F)cc1)NCCN1CCC2(CC1)C(=O)NCN2c1ccccc1`, the remaining activity is 102% (inactive).

Regarding `CN(CCN1CCC2(CC1)C(=O)NCN2c1ccccc1)C(=O)c1ccc2ccccc2c1`, the remaining activity is 95.2% (inactive).

Usually remaining activity stands for the signal under treatment as a percentage of the control signal.
